# Experimental data published in ChEMBL document CHEMBL1961873, “Compounds: GSK PKIS; Assays: Nanosyn kinase panel” (2012).
# How the values were obtained:
# [1] = biological target: T1, Tyrosine-protein kinase receptor TYRO3 (Homo sapiens) (UniProt Q06418); details: at 1 µM
# T1 sequence (whole entry): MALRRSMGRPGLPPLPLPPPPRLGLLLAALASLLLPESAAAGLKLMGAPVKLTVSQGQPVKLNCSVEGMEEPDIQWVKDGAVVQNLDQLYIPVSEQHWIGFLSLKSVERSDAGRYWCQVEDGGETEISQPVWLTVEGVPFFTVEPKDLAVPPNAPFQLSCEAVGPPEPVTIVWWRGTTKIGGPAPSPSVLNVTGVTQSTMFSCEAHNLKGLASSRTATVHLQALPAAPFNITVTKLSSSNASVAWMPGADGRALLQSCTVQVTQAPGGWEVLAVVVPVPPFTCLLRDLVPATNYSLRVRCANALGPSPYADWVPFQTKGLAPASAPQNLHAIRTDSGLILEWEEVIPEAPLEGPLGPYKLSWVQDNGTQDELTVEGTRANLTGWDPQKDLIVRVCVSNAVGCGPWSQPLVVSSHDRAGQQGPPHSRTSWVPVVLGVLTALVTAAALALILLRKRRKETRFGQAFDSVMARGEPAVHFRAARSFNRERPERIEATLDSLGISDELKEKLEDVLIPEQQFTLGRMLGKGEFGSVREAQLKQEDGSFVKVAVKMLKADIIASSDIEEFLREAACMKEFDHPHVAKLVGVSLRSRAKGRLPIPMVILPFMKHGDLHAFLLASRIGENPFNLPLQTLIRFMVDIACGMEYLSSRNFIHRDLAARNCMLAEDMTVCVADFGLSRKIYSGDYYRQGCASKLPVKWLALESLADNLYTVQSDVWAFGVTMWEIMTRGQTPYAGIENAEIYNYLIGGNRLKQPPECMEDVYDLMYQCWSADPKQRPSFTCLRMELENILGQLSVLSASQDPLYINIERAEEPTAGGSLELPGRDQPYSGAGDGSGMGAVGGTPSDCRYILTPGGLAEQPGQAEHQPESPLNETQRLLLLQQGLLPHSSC
# [2] = biological target: Tyrosine-protein kinase Yes (Homo sapiens) (UniProt P07947); details: at 0.1 µM
# Chain of Tyrosine-protein kinase Yes (Homo sapiens) (P07947 2-543 limits assumed): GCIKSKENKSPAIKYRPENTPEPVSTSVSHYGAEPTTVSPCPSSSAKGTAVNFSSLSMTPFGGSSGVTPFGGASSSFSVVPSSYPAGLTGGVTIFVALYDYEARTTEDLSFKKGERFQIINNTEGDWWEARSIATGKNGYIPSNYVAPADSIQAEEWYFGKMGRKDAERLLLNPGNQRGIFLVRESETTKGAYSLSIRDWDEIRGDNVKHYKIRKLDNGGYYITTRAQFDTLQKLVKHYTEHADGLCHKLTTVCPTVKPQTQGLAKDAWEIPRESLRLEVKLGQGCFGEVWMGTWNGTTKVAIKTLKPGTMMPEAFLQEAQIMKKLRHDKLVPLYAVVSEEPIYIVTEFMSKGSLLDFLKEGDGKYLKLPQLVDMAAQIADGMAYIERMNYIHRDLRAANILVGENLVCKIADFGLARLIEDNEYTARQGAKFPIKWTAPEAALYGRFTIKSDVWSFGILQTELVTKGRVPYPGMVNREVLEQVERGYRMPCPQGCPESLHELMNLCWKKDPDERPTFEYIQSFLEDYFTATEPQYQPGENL
# [3] = biological target: Tyrosine-protein kinase Yes (Homo sapiens) (UniProt P07947); details: at 1 µM
# [4] = biological target: T2, Tyrosine-protein kinase ZAP-70 (Homo sapiens) (UniProt P43403); details: at 0.1 µM
# T2 sequence (whole entry): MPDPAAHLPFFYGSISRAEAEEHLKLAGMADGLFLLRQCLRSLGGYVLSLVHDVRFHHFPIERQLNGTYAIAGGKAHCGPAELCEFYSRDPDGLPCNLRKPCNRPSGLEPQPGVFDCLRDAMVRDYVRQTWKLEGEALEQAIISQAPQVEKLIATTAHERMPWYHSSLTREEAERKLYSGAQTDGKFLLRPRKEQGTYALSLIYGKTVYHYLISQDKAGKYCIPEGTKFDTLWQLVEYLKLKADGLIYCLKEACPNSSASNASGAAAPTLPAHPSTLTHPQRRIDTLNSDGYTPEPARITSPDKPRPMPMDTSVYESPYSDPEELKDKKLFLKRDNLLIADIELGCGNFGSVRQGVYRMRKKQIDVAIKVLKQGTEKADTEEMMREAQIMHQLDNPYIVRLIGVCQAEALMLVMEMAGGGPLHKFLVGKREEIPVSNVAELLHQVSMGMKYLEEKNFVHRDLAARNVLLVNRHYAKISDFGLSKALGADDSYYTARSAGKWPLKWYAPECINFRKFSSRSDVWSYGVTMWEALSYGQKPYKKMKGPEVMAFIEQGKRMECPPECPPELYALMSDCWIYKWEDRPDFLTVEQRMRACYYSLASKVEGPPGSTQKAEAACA
# [5] = biological target: T2, Tyrosine-protein kinase ZAP-70 (Homo sapiens); details: at 1 µM
# [6] = biological target: Serine/threonine-protein kinase B-raf (Homo sapiens) (UniProt P15056); details: at 0.1 µM
# Chain of Serine/threonine-protein kinase B-raf (Homo sapiens) (P15056 whole entry): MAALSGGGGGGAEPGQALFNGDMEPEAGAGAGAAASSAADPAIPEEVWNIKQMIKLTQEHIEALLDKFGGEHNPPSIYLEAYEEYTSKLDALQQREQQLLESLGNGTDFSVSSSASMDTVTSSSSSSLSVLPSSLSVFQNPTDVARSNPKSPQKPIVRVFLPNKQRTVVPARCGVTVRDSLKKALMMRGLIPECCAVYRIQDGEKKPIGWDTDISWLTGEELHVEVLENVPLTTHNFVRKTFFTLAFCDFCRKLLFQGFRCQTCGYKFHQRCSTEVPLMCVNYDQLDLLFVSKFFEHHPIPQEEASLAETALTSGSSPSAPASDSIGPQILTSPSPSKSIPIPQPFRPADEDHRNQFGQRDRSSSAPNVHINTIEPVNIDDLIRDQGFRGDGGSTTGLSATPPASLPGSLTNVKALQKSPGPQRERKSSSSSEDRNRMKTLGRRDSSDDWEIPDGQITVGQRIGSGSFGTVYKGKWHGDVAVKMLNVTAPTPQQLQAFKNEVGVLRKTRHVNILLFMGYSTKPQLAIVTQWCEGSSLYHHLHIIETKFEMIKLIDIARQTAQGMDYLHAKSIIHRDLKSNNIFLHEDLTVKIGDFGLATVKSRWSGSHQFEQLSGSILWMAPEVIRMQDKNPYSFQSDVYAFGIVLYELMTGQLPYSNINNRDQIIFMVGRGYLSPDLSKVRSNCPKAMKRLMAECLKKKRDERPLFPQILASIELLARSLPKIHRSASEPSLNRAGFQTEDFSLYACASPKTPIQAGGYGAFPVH
# [7] = biological target: Serine/threonine-protein kinase B-raf (Homo sapiens) (UniProt P15056); details: at 1 µM
# [8] = system: Serine/threonine-protein kinase B-raf (Homo sapiens), P15056 [V600E]; details: at 0.1 µM
# Chain of Serine/threonine-protein kinase B-raf (Homo sapiens), P15056 [V600E] (P15056 whole entry V600E): as the sequence (P15056 whole entry) above, with V600E counted along it
# [9] = system: Serine/threonine-protein kinase B-raf (Homo sapiens), P15056 [V600E]; details: at 1 µM
# [10] = biological target: RAF proto-oncogene serine/threonine-protein kinase (Homo sapiens) (UniProt P04049); details: at 0.1 µM
# Chain of RAF proto-oncogene serine/threonine-protein kinase (Homo sapiens) (P04049 whole entry): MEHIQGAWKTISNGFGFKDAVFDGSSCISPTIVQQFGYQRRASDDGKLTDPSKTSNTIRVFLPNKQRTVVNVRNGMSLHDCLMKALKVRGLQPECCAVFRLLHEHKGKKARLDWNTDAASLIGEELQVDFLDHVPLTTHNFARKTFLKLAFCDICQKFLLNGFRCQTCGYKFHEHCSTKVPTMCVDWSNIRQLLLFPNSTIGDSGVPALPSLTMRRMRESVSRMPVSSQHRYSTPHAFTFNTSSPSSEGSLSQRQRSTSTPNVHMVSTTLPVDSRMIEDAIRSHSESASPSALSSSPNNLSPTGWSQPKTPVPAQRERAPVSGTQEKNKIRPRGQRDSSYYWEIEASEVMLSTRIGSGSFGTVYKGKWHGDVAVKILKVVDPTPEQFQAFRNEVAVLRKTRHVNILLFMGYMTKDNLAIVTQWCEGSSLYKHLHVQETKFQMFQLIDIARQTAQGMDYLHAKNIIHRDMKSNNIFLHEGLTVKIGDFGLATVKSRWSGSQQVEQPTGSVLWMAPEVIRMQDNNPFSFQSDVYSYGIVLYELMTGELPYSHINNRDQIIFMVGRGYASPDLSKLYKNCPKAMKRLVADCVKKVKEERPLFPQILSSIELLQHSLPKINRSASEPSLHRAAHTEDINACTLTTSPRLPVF
# [11] = biological target: RAF proto-oncogene serine/threonine-protein kinase (Homo sapiens) (UniProt P04049); details: at 1 µM
# [12] = biological target: T3, Interleukin-1 receptor-associated kinase 4 (Homo sapiens) (UniProt Q9NWZ3); details: at 0.1 µM
# T3 sequence (whole entry): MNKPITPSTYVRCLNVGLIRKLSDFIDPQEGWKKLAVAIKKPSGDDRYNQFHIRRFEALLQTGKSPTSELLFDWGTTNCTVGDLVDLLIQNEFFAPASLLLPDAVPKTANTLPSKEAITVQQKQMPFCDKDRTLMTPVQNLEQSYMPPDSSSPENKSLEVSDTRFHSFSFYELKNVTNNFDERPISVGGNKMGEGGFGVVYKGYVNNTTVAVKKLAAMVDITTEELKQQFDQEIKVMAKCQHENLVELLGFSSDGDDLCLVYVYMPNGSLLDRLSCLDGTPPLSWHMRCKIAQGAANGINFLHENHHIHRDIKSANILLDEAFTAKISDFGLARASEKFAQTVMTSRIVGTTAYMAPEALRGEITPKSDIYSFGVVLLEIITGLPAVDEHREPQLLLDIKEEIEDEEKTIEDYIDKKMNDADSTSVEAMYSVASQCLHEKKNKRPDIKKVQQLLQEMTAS
# [13] = biological target: T3, Interleukin-1 receptor-associated kinase 4 (Homo sapiens); details: at 1 µM
# [14] = biological target: Leucine-rich repeat serine/threonine-protein kinase 2 (Homo sapiens) (UniProt Q5S007); details: at 0.1 µM
# Chain of Leucine-rich repeat serine/threonine-protein kinase 2 (Homo sapiens) (Q5S007 whole entry): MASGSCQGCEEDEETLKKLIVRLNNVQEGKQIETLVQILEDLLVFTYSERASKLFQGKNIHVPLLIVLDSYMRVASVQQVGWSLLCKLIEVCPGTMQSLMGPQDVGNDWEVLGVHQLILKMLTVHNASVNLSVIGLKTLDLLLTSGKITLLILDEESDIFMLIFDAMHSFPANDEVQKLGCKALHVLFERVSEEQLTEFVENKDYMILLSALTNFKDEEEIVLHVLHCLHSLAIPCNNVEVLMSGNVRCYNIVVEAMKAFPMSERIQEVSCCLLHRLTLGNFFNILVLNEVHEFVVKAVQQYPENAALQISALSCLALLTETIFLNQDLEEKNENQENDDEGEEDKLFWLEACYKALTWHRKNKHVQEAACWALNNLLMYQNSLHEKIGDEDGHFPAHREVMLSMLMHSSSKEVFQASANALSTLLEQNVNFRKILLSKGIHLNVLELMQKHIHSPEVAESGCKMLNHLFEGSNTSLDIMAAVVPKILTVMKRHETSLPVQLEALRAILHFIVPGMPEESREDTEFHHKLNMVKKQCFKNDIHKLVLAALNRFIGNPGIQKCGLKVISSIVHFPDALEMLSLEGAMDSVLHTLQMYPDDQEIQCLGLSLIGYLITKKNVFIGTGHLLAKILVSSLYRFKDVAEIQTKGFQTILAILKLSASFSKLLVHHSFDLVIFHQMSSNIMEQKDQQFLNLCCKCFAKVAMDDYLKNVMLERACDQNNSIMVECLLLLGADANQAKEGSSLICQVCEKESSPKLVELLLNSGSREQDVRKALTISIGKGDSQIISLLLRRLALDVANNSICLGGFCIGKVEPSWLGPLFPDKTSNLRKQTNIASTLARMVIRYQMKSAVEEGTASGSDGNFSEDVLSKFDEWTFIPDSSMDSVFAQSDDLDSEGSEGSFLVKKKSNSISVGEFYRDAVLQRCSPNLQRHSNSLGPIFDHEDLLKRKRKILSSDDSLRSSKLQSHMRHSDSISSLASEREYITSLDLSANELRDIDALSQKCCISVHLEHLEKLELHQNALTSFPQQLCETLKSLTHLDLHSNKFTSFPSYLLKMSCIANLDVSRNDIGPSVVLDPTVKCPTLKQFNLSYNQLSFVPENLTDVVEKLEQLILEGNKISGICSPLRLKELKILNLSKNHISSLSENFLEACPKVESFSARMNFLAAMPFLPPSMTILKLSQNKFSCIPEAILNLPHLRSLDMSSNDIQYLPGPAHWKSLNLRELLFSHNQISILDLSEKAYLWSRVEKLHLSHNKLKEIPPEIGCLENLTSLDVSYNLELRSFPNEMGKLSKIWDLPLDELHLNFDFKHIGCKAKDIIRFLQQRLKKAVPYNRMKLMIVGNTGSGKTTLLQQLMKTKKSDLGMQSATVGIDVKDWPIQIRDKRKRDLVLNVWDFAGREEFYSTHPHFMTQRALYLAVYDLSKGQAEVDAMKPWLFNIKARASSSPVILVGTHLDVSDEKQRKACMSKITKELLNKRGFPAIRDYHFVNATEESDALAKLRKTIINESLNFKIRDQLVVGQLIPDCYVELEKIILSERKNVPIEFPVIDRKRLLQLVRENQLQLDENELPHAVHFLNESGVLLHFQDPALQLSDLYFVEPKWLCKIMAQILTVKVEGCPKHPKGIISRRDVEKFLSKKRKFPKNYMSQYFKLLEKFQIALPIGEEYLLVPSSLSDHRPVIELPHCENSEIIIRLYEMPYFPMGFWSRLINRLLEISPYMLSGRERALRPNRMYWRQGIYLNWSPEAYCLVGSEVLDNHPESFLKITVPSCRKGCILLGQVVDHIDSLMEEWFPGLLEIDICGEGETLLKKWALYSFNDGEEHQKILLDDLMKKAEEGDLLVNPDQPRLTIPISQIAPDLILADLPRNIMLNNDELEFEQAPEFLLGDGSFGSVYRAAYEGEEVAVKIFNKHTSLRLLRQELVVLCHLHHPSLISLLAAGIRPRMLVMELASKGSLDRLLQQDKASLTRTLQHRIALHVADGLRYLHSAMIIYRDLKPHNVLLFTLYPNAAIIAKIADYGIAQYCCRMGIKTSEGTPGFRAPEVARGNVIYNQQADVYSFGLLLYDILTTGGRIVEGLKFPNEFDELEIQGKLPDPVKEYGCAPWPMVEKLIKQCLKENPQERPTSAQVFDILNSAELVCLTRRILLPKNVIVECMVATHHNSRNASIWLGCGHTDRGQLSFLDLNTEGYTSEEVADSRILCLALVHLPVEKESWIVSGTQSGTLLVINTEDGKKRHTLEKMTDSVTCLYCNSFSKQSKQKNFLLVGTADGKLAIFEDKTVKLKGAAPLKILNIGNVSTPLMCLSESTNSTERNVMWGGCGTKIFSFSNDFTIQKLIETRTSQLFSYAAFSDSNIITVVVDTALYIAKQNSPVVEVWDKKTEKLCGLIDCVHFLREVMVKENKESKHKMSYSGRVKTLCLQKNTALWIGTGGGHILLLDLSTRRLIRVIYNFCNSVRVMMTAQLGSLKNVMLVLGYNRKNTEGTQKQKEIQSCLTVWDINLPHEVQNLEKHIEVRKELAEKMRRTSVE
# [15] = biological target: Leucine-rich repeat serine/threonine-protein kinase 2 (Homo sapiens) (UniProt Q5S007); details: at 1 µM
# [16] = system: Leucine-rich repeat serine/threonine-protein kinase 2 (Homo sapiens), Q5S007 [G2019S]; details: at 0.1 µM
# Chain of Leucine-rich repeat serine/threonine-protein kinase 2 (Homo sapiens), Q5S007 [G2019S] (Q5S007 whole entry G2019S): as the sequence (Q5S007 whole entry) above, with G2019S counted along it
# [17] = system: Leucine-rich repeat serine/threonine-protein kinase 2 (Homo sapiens), Q5S007 [G2019S]; details: at 1 µM
Structure (SMILES),inhibition [1] [%],inhibition [2] [%],inhibition [3] [%],inhibition [4] [%],inhibition [5] [%],inhibition [6] [%],inhibition [7] [%],inhibition [8] [%],inhibition [9] [%],inhibition [10] [%],inhibition [11] [%],inhibition [12] [%],inhibition [13] [%],inhibition [14] [%],inhibition [15] [%],inhibition [16] [%],inhibition [17] [%]
CS(=O)(=O)CCN(CC#N)Cc1ccc(-c2ccc3ncnc(Nc4ccc(OCc5cccc(F)c5)c(Cl)c4)c3c2)o1,2.22,-1.67,2.4,-3.82,-0.8,4.46,1.74,1.42,2.17,0.21,-3.46,0.21,0.75,-6.54,-8.08,-3.2,-2.31
COc1ccc(-c2nn3ncccc3c2-c2ccnc(Nc3ccc(Cl)c(C(F)(F)F)c3)n2)cc1,3.05,7.39,46.2,0.91,-1.1,3.94,4.03,3.98,3.99,-1.5,-8.01,2.17,0.42,0.37,1.12,2.99,3.98
CN(C)c1cc2c(Nc3ccc4nc(Cc5ccccc5)[nH]c4c3)ncnc2cn1,4.25,9.2,37,6.34,12.4,7.82,7.35,7.73,11.2,-7.41,-7.27,2.36,1.94,5.94,7.11,5.3,13.7
COc1ccc2cc(-c3c(-c4ccncc4)nc(-c4ccc([S+](C)[O-])cc4)n3C)ccc2c1 (stereo not given),0.86,2.16,8.42,1.94,2.34,3.84,5.05,4.92,4.5,0.38,9.73,3.57,1.12,2.6,4.23,3.37,5.02
CC(=O)Nc1cccc(C#Cc2cncnc2Nc2ccc(OCc3cccc(F)c3)c(Cl)c2)n1,1.63,4.46,10.7,2.6,-0.49,-1.65,-3.08,-2.42,-2.04,0.47,-2.95,-0.61,-0.89,3.07,4.78,2.03,5
CCn1c(-c2nonc2N)nc2c(N3CCCC3)nccc21,-1.5,-4.35,4.6,1.14,2.3,0.2,4.02,-2.4,-2.63,-1.29,-1.43,1.9,-0.28,-2.19,2.91,0.77,1.57
COc1ccc(-c2coc3ncnc(N)c23)cc1,0.37,1.25,2.89,0.06,4.55,4.66,7.42,6.07,6.81,2.99,4.1,0.41,1.48,3.62,6.4,4.35,7.19
CS(=O)(=O)CCNCc1ccc(-c2ccc3ncnc(Nc4ccc(OCc5ccccc5)c(Cl)c4)c3c2)o1,2.01,7.69,39.4,-7.6,-0.02,0.1,1.24,1.67,1.38,-1.06,-1.69,0.4,0.86,2.66,7.97,4.51,7.5
COc1cc2ncn(-c3cc(O[C@H](C)c4ccccc4Cl)c(C(N)=O)s3)c2cc1OC,37.6,4.24,17.8,2.5,7.57,4.31,3.59,4.51,3.77,1.34,2.16,-1.67,3.82,5.85,21.6,12.1,51.9
CC1=C(C(=O)Nc2ccc3[nH]ncc3c2)C(c2ccc(Cl)c(Cl)c2)CC(=O)N1 (stereo not given),1.34,4.16,20,0.71,2.3,5.79,31.6,6.48,31.4,4.61,2.44,-3.53,0.93,2.44,4.77,0.95,8.99
CCCN1CCC=C(c2ccc(Nc3nc(Nc4ccccc4C(N)=O)c4cc[nH]c4n3)c(C)c2)C1,9.79,1.14,5.4,5.54,27.4,8.31,33.4,7.56,28.2,5.61,3.95,2.14,5.18,77.6,87.8,63.6,63.6
Fc1cccc(COc2ccc(Nc3ncnc4cc(-c5ccc[nH]5)sc34)cc2Cl)c1,3.81,2.17,9.41,-0.46,-0.93,3.64,2.48,3.55,2.69,5.88,1.43,7.16,1.69,-4.42,-3.46,-1.54,0.39
COc1ccc(-c2ccncc2)cc1C(N)=O,0.74,-1.44,3.66,-0.9,1.01,6.32,8.48,5.07,5.66,1.23,-2.86,1.8,2.34,2.67,5.73,4.45,9.13
O=C1NC(=O)C(c2ccccc2Cl)=C1Nc1cccc(O)c1,1.2,1.06,-1.97,1.65,0.4,3.05,3.21,3.01,2.95,4.73,-0.43,-2,1.87,4.27,13.2,3.28,14.6
COc1cc2ncn(-c3cc(OCc4ccccc4C(F)(F)F)c(C(N)=O)s3)c2cc1OC,10.3,1.77,7.91,-2.01,-1.32,5.82,4.85,3.47,3.52,1.99,-0.64,1.2,1.85,1.63,16.1,5.35,40.1
